Hit rate of the full screen: of about 69,000 compounds, about 8,600 (12%) showed an effect of 50% or more. The sample as a whole holds a higher share of strong results than the screen did.

The assay has as its system Plasmodium berghei. The assay can be described thus: Screen against P. berghei liver stage (PbLuc), transformed with Luciferase, at 10uM. In kind it is functional, HepG2. To be noted: tested at 10 uM.
On to `O=S(=O)(c1cc(F)ccc1F)N1CCCC1c1ccncc1` (configuration not stated), for which the INHIBITION was 19.3%. Under `COc1ccc(NC(=O)Nc2cnc(N3CCN(C)CC3)nc2)cc1Cl` stands 45%; under `CC(C)c1nnc2ccc(N3CCC(C(=O)O)CC3)nn12`, -9.3%. Under `COCC(=O)N1CCC(c2cc3n(n2)[C@@H](C(F)(F)F)C[C@@H](C)N3)CC1` stands 49.6%; under `CCCc1nc(C(C)(C)NC(=O)c2ccnn2C)no1`, 38.3%. Take `COC(=O)C1CCN(c2cc(C)nc(-c3ccncc3)n2)CC1`: the INHIBITION was -53.5%. For `CCN(C(=O)CN1CCCC1Cc1ccccc1)c1ccccc1` (configuration not stated), the INHIBITION is 75.7%.

As to `Cc1noc(C)c1CN(C)C(=O)NC(C)c1cccs1` (configuration not stated), the INHIBITION is -55.1%. Under `Cc1cc(C(=O)N2CCCC2c2nc(C)cc(O)n2)on1` (configuration not stated) stands 44.8%. `CN(C)S(=O)(=O)N1C[C@@H]2CN(Cc3ccoc3)CCO[C@@H]2C1`: the INHIBITION is 23.6%. For `COc1ccc(C)cc1CCNS(C)(=O)=O`, the INHIBITION is listed as -18%. With `CC(=O)Nc1ccc(SCC(O)COCc2ccc3c(c2)OCO3)cc1` (configuration not stated), the INHIBITION is 25.8%. Turning to `CC(=O)Nc1cccc2c1ccn2CC(=O)Nc1ncc[nH]1`, the INHIBITION was 25.8%. `N#Cc1ccc(C(=O)N2CCC3(CC2)CC3)cc1`: the INHIBITION was found to be 40.8%. Consider `CCC[C@H]1CN(CCS(C)(=O)=O)C[C@@H]1NC(=O)c1ccccc1F`, for which the INHIBITION is -30.2%. As to `C[C@@H]1CN(C(=O)c2ccc[nH]2)C[C@]12CCN(CCN1CCCC1)C2=O`, the INHIBITION is recorded as 48.4%. For the compound `COCCn1ccc(NCc2sccc2C)n1`, the INHIBITION is on record as -60.1%. Under `COc1c(CNCCc2c[nH]c3cc(F)ccc23)c(C)nn1C` stands 70.2%; under `CS(=O)(=O)c1cn[nH]c1C1CCCCN1C(=O)c1ccsc1` (configuration not stated), -69.5%. Turning to `O=C(c1ccoc1)N1CCC2(C1)CN(c1ncc(F)cn1)C2`, the INHIBITION is listed as -0.813%. Under `CN1C[C@@H](C(=O)NC(C)(C)C)[C@@]2(CCc3ccccc3C(=O)N2)C1` stands 16.5%; under `CCCc1nc(N2CCCC3(CCNC3)C2)c2cnn(C)c2n1` (configuration not stated), 47.1%. With `CN(CCCc1cnn(C)c1)c1nccc(-c2cc(C(=O)O)ccn2)n1`, the INHIBITION is reported as 21.2%. For `CN1C[C@@H]2CC[C@H]1CN(C(=O)COCc1nc3ccc(F)cc3[nH]1)C2`, the INHIBITION was found to be 35.1%.

For `COCC(=O)NCC1CCC(c2ccnc3ncnn23)CC1` (configuration not stated), the INHIBITION is 15.5%. Under `COCc1cccc(CNC(=O)c2c(C)noc2C(C)C)c1` stands 42.9%; under `COc1cc(Cc2nc3c([nH]2)CC(C)(C)CNC3=O)cc(OC)c1`, 59.4%. Under `Cc1nc(-c2cccc(Cl)c2)n(CC(=O)NCC2CCCO2)c(=O)c1C` (configuration not stated) stands 13.8%; under `Cc1cc(C)n(C2CN(C(=O)Cn3c(C)cc(=O)c4ccccc43)C2)n1`, 29.1%. Turning to `CN(Cc1cnn(C)c1)C(=O)CCC(=O)c1ccc2c(c1)OCCO2`, the INHIBITION amounted to 5.48%. `Cc1nc(-c2ccccc2)n(CC(=O)NC2CCCCC2)n1`: the INHIBITION is given as 37.4%. For `CCN(C)C(=O)c1ccc(N2CCC(Oc3cccc(F)c3)CC2)nc1`, the INHIBITION is recorded as 61%. As for `Cc1cnc(CNC(=O)[C@@]23CCO[C@@H]2CCNC3)cn1`, the INHIBITION is 49.4%.

For `c1ccc(Cc2nnc(CN3CCc4cncnc4C3)o2)cc1`, the INHIBITION is reported as -31.3%. Turning to `CC(C)(C)c1nc(NS(=O)(=O)c2cccc(F)c2)no1`, the INHIBITION is on record as 82.2%. Take `Cc1nc(CN2CCN(C(=O)COCc3ccccc3)CC2)no1`: the INHIBITION is on record as 4.2%. As to `Cc1cc(C)n(CC(C)CNC(=O)NCc2c(C)cc(C)[nH]c2=O)n1` (configuration not stated), the INHIBITION was 42.3%.

As to `NC(=O)COc1cccc(Cn2cccn2)c1`, the INHIBITION was -24.9%. As to `O=C(c1ccoc1)N1CCN(Cc2ccccc2F)CC1`, the INHIBITION is given as 18.3%. Turning to `CN(CCCNC(=O)C1CCc2cn[nH]c2C1)c1ccc(F)cc1` (configuration not stated), the INHIBITION stood at 31.2%.

On to `NC(=O)c1cnc(NC2CC2)nc1CCNC(=O)CC1CCCC1`, for which the INHIBITION turned out to be 31.3%. Take `CCc1n[nH]c(C2CN(C(=O)CCc3cccs3)CCO2)n1` (configuration not stated): the INHIBITION amounted to 51.3%. For the compound `O=C1N(Cc2cccc(F)c2)CCC12CCN(c1ccccn1)CC2`, the INHIBITION was -15.9%. Regarding `COc1ccc(CNC2CCCc3nc(N(C)C)ncc32)c(OC)c1` (configuration not stated), the INHIBITION was determined as 16.7%.

In the case of `CN1CCCC1CNC(=O)CCCOc1ccc(I)cc1` (configuration not stated), the INHIBITION was 18.625%. To `COc1cc(C2CC(=O)Nc3c2c(=O)[nH]n3C2CCCC2)ccc1O` (configuration not stated) belongs 27.4%; to `COc1ccc(CCNC(=O)C(C)Nc2ccc(C)c(C)c2)cc1` (configuration not stated), 58.5%. `Cc1ccnc(C2CCN(C(=O)c3cnn(C)c3)C2)n1` (configuration not stated): the INHIBITION is reported as 48.4%. Under `CSCCCNc1ncnc2cccc(F)c12` stands 56.7%. With `CC(=O)N1CCCC1c1nccnc1NCc1cccnc1` (configuration not stated), the INHIBITION is reported as -9.51%.

Take `CCCNC(=O)CCNC(=O)N1CCc2c(F)ccc(F)c2C1`: the INHIBITION is on record as 71.7%. Turning to `O=c1[nH]ncc(NCCOc2ccc3c(c2)OCO3)c1Cl`, the INHIBITION is listed as 20.3%. In the case of `CC1CN(C(=O)NCc2cnn(-c3ccc(F)cc3F)c2)CCO1` (configuration not stated), the INHIBITION turned out to be -2.55%. Take `CN1CCN(C(=O)c2cc(NC(=O)c3ccccc3)n(C)n2)CC1`: the INHIBITION is recorded as 46.6%.

With `Cc1c(C2N3CC4(C)CN2CC(C)(C3)C4=O)[nH]c(=O)[nH]c1=O` (configuration not stated), the INHIBITION worked out at 46.6%. With `O=C(NCc1cc[nH]n1)NCC(c1ccccc1)N1CCOCC1` (configuration not stated), the INHIBITION is 15.8%. Consider `COC(=O)c1ccc2c(-c3ccnc(NCCO)n3)c[nH]c2c1`, for which the INHIBITION came to 10%. For `Cc1cn2c(n1)C(CNCc1cnn3ccccc13)CCC2` (configuration not stated), the INHIBITION is reported as 50.1%.

For the compound `COCC(=O)N1CCC2(CC1)NC(=O)c1ccccc12`, the INHIBITION is 46.7%. As to `Cc1noc(C)c1CN1CCC2(CC1)NC(=O)CC2c1ccncc1` (configuration not stated), the INHIBITION is on record as 25.5%. Take `COCC(=O)N1CC[C@H]2[C@H]1CCN2CC(C)C`: the INHIBITION was determined as 52.6%.

In the case of `CCOc1ccc2cc(C(=O)N3CCn4c(CC)nnc4C3)[nH]c2c1`, the INHIBITION is 0.411%. As for `COc1ccc(NC(=O)Cn2cc(-c3ccccc3)ncc2=O)cn1`, the INHIBITION worked out at 44.9%.

Take `Cn1ncc2c1C(COCC1CC1)CN(Cc1ccsc1)C2` (configuration not stated): the INHIBITION is listed as 4.57%. As for `CN(C)C(=O)CN1CCC2(CCN(C(=O)N(C)C)CC2)C1=O`, the INHIBITION came out at -19.6%. As to `O=C(NCCCn1cccn1)N1CCCC1c1ccsc1` (configuration not stated), the INHIBITION is listed as 28.6%. Turning to `Cn1ncc2c(NCC3CCS(=O)(=O)C3)nc(C3CCCC3)nc21` (configuration not stated), the INHIBITION is given as 15.1%.

Source of the values: ChEMBL document CHEMBL4513216, “Probing the Open Global Health Chemical Diversity Library for Multistage-Active Starting Points for Next-Generation Antimalarials” (ACS Infect Dis, 2020).
